Results filed as inconclusive are left out. A call without a number means that no potency is given here. The source made the active and inactive calls. Calls follow the shape of the dose curve; as a rule, active = well fitted inhibition curve with a large enough effect in the repeat runs; inconclusive = weak or mixed curves; inactive = no such curve, though single readings can be large or run the other way. Positions of bridges follow the written chain, without caps; N, C: chain ends. Non-standard residues stand in square brackets, D forms with d. Residues, ends and D or L forms follow the SMILES beside them. *: point of attachment. X1 = CC[C@@H](C)[C@@H](N)C1=N[C@H](C(=O)*)CS1; d(aIle) = CC[C@H](C)[C@@H](N)C(=O)O; dOrn = NCCC[C@@H](N)C(=O)O
What follows are compounds tested against Aromatase (Homo sapiens) (UniProt P11511) (assay: qHTS assay to identify aromatase inhibitors (AID 743083; also: nearly all actives have a fitted effect of over 55% in size)). Settings: MCF-7 aro ERE, testosterone-driven ERE luciferase, 24 h; series mostly up to 70.3 µM.
Chain of Aromatase (Homo sapiens) (P11511 whole entry, looked up): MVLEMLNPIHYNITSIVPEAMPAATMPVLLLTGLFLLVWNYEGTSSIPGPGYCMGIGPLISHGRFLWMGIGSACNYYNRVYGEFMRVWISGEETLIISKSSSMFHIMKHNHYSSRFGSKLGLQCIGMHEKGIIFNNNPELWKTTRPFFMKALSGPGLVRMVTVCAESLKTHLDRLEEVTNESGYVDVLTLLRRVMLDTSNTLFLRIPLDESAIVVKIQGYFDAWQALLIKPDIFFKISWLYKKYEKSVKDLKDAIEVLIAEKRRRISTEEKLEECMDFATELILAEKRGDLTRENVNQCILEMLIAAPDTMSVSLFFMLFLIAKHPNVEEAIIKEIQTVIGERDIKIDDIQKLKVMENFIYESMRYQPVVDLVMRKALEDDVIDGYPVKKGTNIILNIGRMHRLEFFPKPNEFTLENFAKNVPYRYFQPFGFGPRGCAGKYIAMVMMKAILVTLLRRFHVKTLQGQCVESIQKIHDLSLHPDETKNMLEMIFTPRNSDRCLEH
In the case of CCN(CC)CC#CCOC(=O)C(O)(c1ccccc1)C1CCCCC1 (stereo unspecified), the Potency is reported as “inactive”. With CC(=O)O[C@H]1C[C@@H]2CC[C@@H]3[C@H](CC[C@@]4(C)[C@H]3C[C@H]([N+]3(C)CCCCC3)[C@@H]4OC(C)=O)[C@@]2(C)C[C@@H]1[N+]1(C)CCCCC1 the Potency was “inactive”. CCN(CC)CCOC[C@H]1O[C@@H](O)[C@H](OCCN(CC)CC)[C@@H](O)[C@@H]1O was tested, and the Potency was “inactive”. With CN=C(N)NCCC[C@H](N)C(=O)O the Potency was “inactive”. With CSCC[C@H](NC(=O)[C@H](Cc1ccc(OS(=O)(=O)O)cc1)NC(=O)[C@@H](N)CC(=O)O)C(=O)NCC(=O)N[C@@H](Cc1c[nH]c2ccccc12)C(=O)N[C@@H](CCSC)C(=O)N[C@@H](CC(=O)O)C(=O)N[C@@H](Cc1ccccc1)C(N)=O the Potency was “inactive”. CCOC(=O)COc1ccc2c(=O)cc(-c3ccccc3)oc2c1 was tested, and the Potency was “inactive”. With CC[C@@H](C)[C@H](N)C(=O)O the Potency was “inactive”. In the case of CCCCCCCCCCCC[n+]1ccc2ccccc2c1, the Potency is reported as 10.6 µM (active). In the case of O=C1CC[C@@H](C(=O)N[C@H]2C[C@@H]2c2ccccc2)N1, the Potency is reported as “inactive”. For CC(C)(S)C(=O)N[C@@H](CS)C(=O)O, the Potency was “inactive”. With CC(C)(C)C(=O)OCC(=O)[C@H]1CC[C@H]2[C@@H]3CCC4=CC(=O)CC[C@]4(C)[C@H]3CC[C@]12C the Potency was “inactive”. For NC[C@H]1O[C@H](O[C@H]2[C@H](O)[C@@H](O[C@H]3O[C@H](CO)[C@@H](O)[C@H](N)[C@H]3O)[C@H](N)C[C@@H]2N)[C@H](N)C[C@@H]1O, the Potency was “inactive”. In the case of C/C(=C\C(=O)OCCCCCCCCC(=O)O)C[C@@H]1OC[C@H](C[C@@H]2O[C@H]2[C@@H](C)[C@H](C)O)[C@@H](O)[C@H]1O, the Potency is reported as “inactive”. With O=[N+]([O-])c1ccc(O)c2ncccc12 the Potency was 7.5 µM (active). Cc1cc(Br)ccc1NC(=O)CCl was tested, and the Potency was 30.6 µM (active). With O=P(O)(O)C(O)(Cn1ccnc1)P(=O)(O)O the Potency was “inactive”. CCOc1ccc(S(=O)(=O)O)c2cccnc12 was tested, and the Potency was “inactive”. For FC(F)(F)COCC(F)(F)F, the Potency was “inactive”. With CC(=NCc1ccccc1)c1ccccc1O the Potency was “inactive”. In the case of CC(=O)OCC(=O)[C@@]1(O)CC[C@H]2[C@@H]3CCC4=CC(=O)CC[C@]4(C)C3=CC[C@@]21C, the Potency is reported as “inactive”. In the case of O=C(O)/C=C/C(=O)Nc1ccc(S(=O)(=O)Nc2nccs2)cc1, the Potency is reported as “inactive”. With Cc1onc(-c2c(F)cccc2Cl)c1C(=O)N[C@@H]1C(=O)N2[C@@H]1SC(C)(C)[C@@H]2C(=O)O the Potency was “inactive”. For O=C(O)c1cc2cc(Cc3cccnc3)ccc2o1, the Potency was “inactive”. With CC[C@@H](C)[C@@H](N)C1=N[C@H](C(=O)N[C@@H](CC(C)C)C(=O)N[C@@H](CCC(=O)O)C(=O)N[C@@H](C(=O)N[C@@H]2CCCCNC(=O)[C@@H](CC(N)=O)NC(=O)[C@@H](CC(=O)O)NC(=O)[C@@H](Cc3cnc[nH]3)NC(=O)[C@@H](Cc3ccccc3)NC(=O)[C@@H]([C@H](C)CC)NC(=O)[C@@H](CCCN)NC2=O)[C@@H](C)CC)CS1 (X1-LE[d(aIle)][dK][dOrn][dI][dF][dH][dD][dN]; lactam 4-C) the Potency was “inactive”. NC(=O)[C@H]1O[C@@H](O)[C@H](O)[C@@H](O)[C@@H]1O was tested, and the Potency was “inactive”. In the case of CC(C)C[C@H](NC(=O)[C@@H](COC(C)(C)C)NC(=O)[C@H](Cc1ccc(O)cc1)NC(=O)[C@H](CO)NC(=O)[C@H](Cc1c[nH]c2ccccc12)NC(=O)[C@H](Cc1cnc[nH]1)NC(=O)[C@@H]1CCC(=O)N1)C(=O)N[C@@H](CCCN=C(N)N)C(=O)N1CCC[C@H]1C(=O)NNC(N)=O, the Potency is reported as “inactive”. Cc1c(N)nc([C@H](CC(N)=O)NC[C@H](N)C(N)=O)nc1C(=O)N[C@H](C(=O)N[C@H](C)[C@@H](O)[C@H](C)C(=O)N[C@H](C(=O)NCCc1nc(-c2nc(C(=O)NCCCCN=C(N)N)cs2)cs1)[C@@H](C)O)[C@@H](O[C@@H]1O[C@@H](CO)[C@@H](O)[C@H](O)[C@@H]1O[C@H]1O[C@H](CO)[C@@H](O)[C@H](OC(N)=O)[C@@H]1O)c1cnc[nH]1 was tested, and the Potency was “inactive”. In the case of NC(N)=NCCCCN=C(N)N, the Potency is reported as “inactive”. With COc1ccc(/C=N/NC(=O)c2ccncc2)c(C(=O)O)c1OC the Potency was “inactive”. With O=C1CCC(c2ccc(-n3ccnc3)cc2)=NN1 the Potency was 6.68 µM (active). With Cc1cnc(C(=O)O)c[n+]1[O-] the Potency was “inactive”. With NCC(O)CC(=O)O (stereo unspecified) the Potency was “inactive”. With O=C(N[C@H](CO)[C@H](O)c1ccc([N+](=O)[O-])cc1)C(Cl)Cl the Potency was “inactive”. For O=C(CCCN1CCN2CCCC2C1)c1ccc(F)cc1 (stereo unspecified), the Potency was “inactive”. Nc1nc(/C(=C/CC(=O)O)C(=O)N[C@@H]2C(=O)N3C(C(=O)O)=CCS[C@H]23)cs1 was tested, and the Potency was “inactive”. With O=C1c2ccccc2CN2C(=O)c3ccccc3CN12 the Potency was “inactive”.

— PubChem BioAssay (Tox21)
Potency is read from the fitted curve at half-maximal effect.
